The values below come from PubChem BioAssay (NCATS).

SMILES strings stand for the structures. Records with an inconclusive call do not appear. Active and inactive are the calls of the source. Unless noted, calls come from the whole dose curve; as a rule, active = well fitted curve in the direction sought with a large enough effect; inconclusive = small, poorly fitted or top-dose-only effect, or another doubt; inactive = no such curve, though single readings can be large; an effect the other way counts as inactive or inconclusive.

The target in test [1] is Lysosomal acid glucosylceramidase (Homo sapiens) (UniProt P04062). Briefly: Glucocerebrosidase-p2 (AID 348; in the data active = potency below about 10 µM; note: potency is the fitted concentration of half-maximal effect). Conditions: purified GBA, blue fluorogenic substrate, 40 min. The essentials:
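Compounds titrated from 0.6 nM upwards against 0.2 nM enzyme in pH 5.9 citric acid/KH2PO4, taurocholate, tween-20; blue fluorogenic substrate 80 uM, 40 min room temperature, stopped and read Ex 365/Em 440 for AC50.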

The nature of test [2]: AP1 Signaling Pathway (AID 357; active = well fitted curve in either direction with a large enough effect, not every such curve was filed as active; note: % is set by controls: 0 for no effect and ±100 for the full control effect). As to conditions: ME-180 AP-1-bla reporter, EGF-induced, beta-lactamase ratio, 5 h; at 7.69 µM (top of the series) unless noted. A digest of the protocol:
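AP-1-bla ME-180 cells with beta-lactamase reporter under AP-1 response element, stimulated with EC50 EGF; compounds titrated, 5 hours at 37 degrees Celsius. CCF4 read at 460/530 nm ratio; positive and negative modulators judged by AC50.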

Test [3] addresses Cytochrome P450 1A2 (Homo sapiens) (UniProt P05177). Briefly: p450-cyp1a2 (AID 410; calls by dose curve; note: potency is the fitted concentration of half-maximal effect;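 for activity change, negative = inhibition: -100% = full effect of reference inhibitor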). As to conditions: recombinant CYP1A2, luciferin-ME demethylation, luminescence; series mostly up to 57 µM. The essentials: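 Human CYP1A2 (20nM) demethylated Luciferin-ME at its Km (100uM) in 100mM KPO4. After 10 min compound preincubation, NADPH regeneration ran the reaction 60 min at room temperature. Luciferin was read by luminescence, normalized to 57 uM furafylline.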

Test [4] is described as follows: NFAT Signaling Pathway (AID 444; active = well fitted curve in either direction with a large enough effect, not every such curve was filed as active;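 note: carbachol stimulus at about its EC50 of 1 µM final; % is set by controls: 0 for no effect and ±100 for the full control effect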). Conditions: Jurkat NFAT-bla M1, carbachol, beta-lactamase ratio, 5 h; at 7.69 µM (top of the series) unless noted. The essentials:
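Jurkat cells carrying an NFAT-driven β-lactamase reporter and co-transfected muscarinic M1 receptor were treated with compound plus carbachol (1 uM final, an EC50 level) for 5 h at 37 °C. CCF4 loading followed for 1 h at RT; 460/530 nm ratio gave %activity.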

In test [5] the target is Glucocorticoid receptor (Homo sapiens) (UniProt P04150). Briefly: GR-EFC Redistribution (AID 451; calls by dose curve; note: potency is the fitted concentration of half-maximal effect). Conditions: CHO-K1 GR-EFC translocation, beta-gal luminescence, 2 h. The essentials: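 CHO-K1 cells stably expressing nuclear-localized β-gal enzyme acceptor and GR fused C-terminally to the enzyme donor fragment; ligand-driven nuclear translocation restores β-gal by complementation. Compounds titrated up to 46 uM final, 2 h at 37 °C; luminescence read.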
Sequence of Glucocorticoid receptor (Homo sapiens) (P04150 whole entry, looked up, the tested form may be a part): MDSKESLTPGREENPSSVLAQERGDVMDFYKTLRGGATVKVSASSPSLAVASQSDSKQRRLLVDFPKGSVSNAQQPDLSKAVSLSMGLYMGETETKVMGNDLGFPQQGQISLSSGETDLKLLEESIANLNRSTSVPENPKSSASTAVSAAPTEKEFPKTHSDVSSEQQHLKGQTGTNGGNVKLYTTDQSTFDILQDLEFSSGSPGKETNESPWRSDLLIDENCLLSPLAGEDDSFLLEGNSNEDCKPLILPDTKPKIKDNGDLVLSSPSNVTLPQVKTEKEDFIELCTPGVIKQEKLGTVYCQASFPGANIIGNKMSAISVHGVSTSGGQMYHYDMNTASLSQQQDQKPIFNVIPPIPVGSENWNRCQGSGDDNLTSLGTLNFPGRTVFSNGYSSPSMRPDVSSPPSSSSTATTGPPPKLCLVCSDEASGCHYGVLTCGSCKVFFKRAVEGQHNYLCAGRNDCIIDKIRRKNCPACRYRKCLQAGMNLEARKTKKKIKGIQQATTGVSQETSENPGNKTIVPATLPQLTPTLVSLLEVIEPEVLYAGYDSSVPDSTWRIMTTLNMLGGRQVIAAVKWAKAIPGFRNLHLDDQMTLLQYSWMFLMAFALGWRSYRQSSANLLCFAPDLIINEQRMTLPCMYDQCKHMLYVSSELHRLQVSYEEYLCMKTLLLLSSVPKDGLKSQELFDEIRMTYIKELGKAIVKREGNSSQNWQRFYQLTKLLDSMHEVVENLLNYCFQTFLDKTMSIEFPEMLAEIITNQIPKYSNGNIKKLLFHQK

Test [6] deals with Mitogen-activated protein kinase 10 (Mus musculus) (UniProt Q61831). Briefly: JNK3 AlphaScreen Assay (AID 530; active = well fitted curve in either direction with a large enough effect, not every such curve was filed as active;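 note: kinase came from lysate of stimulated human HepG2 cells; signal reports phosphorylation of biotinylated GST-cJun 1-79 at Ser73 with 10 µM ATP; % is set by controls: 0 for no effect and ±100 for the full control effect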). As to conditions: JNK3 lysate, c-Jun phosphorylation; series mostly up to 57.1 µM. The essentials:
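JNK3 came from HepG2 lysates pre-activated with IL-1beta and TNF-alpha and phosphorylated biotinylated GST-cJun (1-79) at 10 uM ATP, pH 7.6, room temperature. Compounds were titrated. AlphaScreen signal used anti-phospho-cJun (Ser73) antibody.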

Test [7] deals with 3',5'-cyclic-AMP phosphodiesterase 4B (Homo sapiens) (UniProt Q07343). Nature of the test: qHTS Assay for Inhibitors of PDE-IV (AID 607; active = well fitted activation curve with a large enough effect in the main read-out, with a control signal flat, not every such curve was filed as active; note: % of control where 0% means no effect). Conditions: HEK293 ACTOne CNG channel cells, membrane potential fluorescence; series mostly up to 22.9 µM. The essentials:
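Live HEK293 cells with a modified cyclic nucleotide-gated (CNG) channel report intracellular cAMP via membrane-potential dye fluorescence (ex 535/em 590 nm). Endogenous PDE-IV was targeted. Compounds were tested at up to 22.9 uM final; RO 20-1724 100 uM served as control.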
(In general: qHTS replaces the single test concentration by a dilution series.)

Test [8] can be described thus: qHTS Assay for Lipid Storage Modulators (AID 1519; calls by dose curve). As to conditions: Drosophila S3 cells, BODIPY lipid droplet/cell ratio, laser cytometry, cells loaded with oleic acid; for activity change, negative = inhibition: at 57.5 µM (top of the series). A digest of the protocol:
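Cells seeded at 5,000 per well were treated with compounds over a concentration series and loaded with oleic acid (400 uM, as added). Lipid droplet fluorescence (488 nm excitation, 500-530 nm channel) was read by laser-scanning cytometry and normalized to 20 uM Triacsin C.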

A short description of test [9]: Primary qHTS for small molecule stabilizers of the endoplasmic reticulum resident proteome: Secreted ER Calcium Modulated Protein (SERCaMP) assay (AID 1508630). Note: % is set by controls: 0 for no effect and ±100 for the full control effect. Conditions: SH-SY5Y GLuc-SERCaMP (Gaussia luciferase released on ER calcium loss) secretion, thapsigargin, luminescence; series mostly up to 38.4 µM. A digest of the protocol: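 GLuc-SERCaMP-expressing SH-SY5Y cells, pretreated 16 h with compound, are challenged with thapsigargin to empty ER calcium stores; after 4 h, coelenterazine is added directly to the medium and luminescence is imaged.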

Test [10] in a line: Stat Signaling Pathway (AID 446; active = well fitted curve in either direction with a large enough effect, not every such curve was filed as active). As to conditions: ME-180 SIE beta-lactamase reporter, IL-6 stimulated, 5 h; at 7.69 µM (top of the series) unless noted. A digest of the protocol: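 IL-6/STAT signaling read in ME-180 cells via an SIE beta-lactamase reporter. Stimulus was 40 pM IL-6 (its AC50) for 5 hrs, so both activation and inhibition register.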
For test [11], the target named is Glucocorticoid receptor (Homo sapiens) (UniProt P04150). Briefly: GR-GFP Redistribution (AID 450;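 active = compounds whose dose series gives a full or clear partial fitted curve of increased nuclear translocation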; note: potency is the fitted concentration of half-maximal effect). Conditions: U2OS GR-GFP nuclear translocation, laser cytometry, 2 h.
The target in test [12] is Cytochrome P450 2C9 (Homo sapiens) (UniProt P11712). Nature of the test: qHTS Assay for Inhibitors and Substrates of Cytochrome P450 2C9 (AID 883). Note: nearly all actives have a fitted effect of over 60% in size. Note: potency is the fitted concentration of half-maximal effect. As to conditions: recombinant CYP2C9, luciferin-H luminescence, 60 min; series mostly up to 57.1 µM. A digest of the protocol: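 A luminogenic readout tracked human CYP2C9 (10nM) converting deoxyluciferin (100uM, at KM) in 25mM KPO4 during 60 min at 37C with regenerated NADPH. Values normalized to 57uM sulphaphenazole as complete inhibition.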
Sequence of Cytochrome P450 2C9 (Homo sapiens) (P11712 whole entry, looked up): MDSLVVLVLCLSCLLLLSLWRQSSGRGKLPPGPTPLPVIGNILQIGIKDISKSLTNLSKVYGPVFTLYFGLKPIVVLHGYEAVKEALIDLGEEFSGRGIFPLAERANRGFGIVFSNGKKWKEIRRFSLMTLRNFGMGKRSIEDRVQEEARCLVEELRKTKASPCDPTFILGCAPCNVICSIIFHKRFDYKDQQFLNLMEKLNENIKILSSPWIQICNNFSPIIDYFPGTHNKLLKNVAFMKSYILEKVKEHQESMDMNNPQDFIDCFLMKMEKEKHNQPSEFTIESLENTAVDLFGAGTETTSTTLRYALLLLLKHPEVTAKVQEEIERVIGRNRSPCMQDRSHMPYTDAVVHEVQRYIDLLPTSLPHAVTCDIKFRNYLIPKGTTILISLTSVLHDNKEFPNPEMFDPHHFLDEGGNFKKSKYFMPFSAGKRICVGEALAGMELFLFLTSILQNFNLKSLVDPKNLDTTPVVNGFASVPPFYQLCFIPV

The target of test [13] is Cytochrome P450 3A4 (Homo sapiens) (UniProt P08684). Briefly: qHTS Assay for Inhibitors and Substrates of Cytochrome P450 3A4 (AID 884). Note: potency is the fitted concentration of half-maximal effect; nearly all actives have a fitted effect of over 50% in size. As to conditions: recombinant CYP3A4, Luciferin-PPXE luminescence; series mostly up to 57.1 µM. The essentials: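 20 nM human CYP3A4 with 25 uM Luciferin-PPXE (at KM) in 200 mM KPO4, preincubated 10 min with compound; NADPH regeneration started a 60 min RT reaction. Luciferin detected by luminescence, normalized to 57 uM ketoconazole as full inhibition.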
Sequence of Cytochrome P450 3A4 (Homo sapiens) (P08684 whole entry, looked up): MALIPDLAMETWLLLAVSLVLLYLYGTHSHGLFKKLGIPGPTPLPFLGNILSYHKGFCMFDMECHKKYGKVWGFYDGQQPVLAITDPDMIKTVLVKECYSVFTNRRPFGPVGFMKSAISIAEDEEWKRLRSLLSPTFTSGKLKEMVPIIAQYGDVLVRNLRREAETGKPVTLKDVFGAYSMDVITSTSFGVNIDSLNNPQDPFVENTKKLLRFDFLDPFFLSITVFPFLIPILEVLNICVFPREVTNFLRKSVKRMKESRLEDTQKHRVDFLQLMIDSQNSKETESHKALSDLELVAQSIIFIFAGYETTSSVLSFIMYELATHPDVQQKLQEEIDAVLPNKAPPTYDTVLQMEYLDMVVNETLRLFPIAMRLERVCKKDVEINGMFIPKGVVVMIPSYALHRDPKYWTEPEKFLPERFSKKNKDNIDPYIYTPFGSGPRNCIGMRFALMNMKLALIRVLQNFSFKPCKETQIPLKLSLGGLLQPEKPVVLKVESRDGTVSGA

For test [14] the target is unchanged. Briefly: qHTS Assay for Activators of Cytochrome P450 3A4 (AID 885). Note: nearly all actives have a fitted effect of over 65% in size. Conditions: recombinant CYP3A4, Luciferin-PPXE luminescence, 60 min; series mostly up to 57.1 µM. The essentials:
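Quantitative HTS format: compounds preincubated with 20nM human CYP3A4 and Luciferin-PPXE substrate at KM, reaction started by NADPH regeneration, stopped after 60 min, luciferase luminescence read 20 min later.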

The target in test [15] is Cytochrome P450 2C19 (Homo sapiens) (UniProt P33261). Nature of the test: qHTS Assay for Inhibitors and Substrates of Cytochrome P450 2C19 (AID 899). Note: potency is the fitted concentration of half-maximal effect; nearly all actives have a fitted effect of over 60% in size. As to conditions: recombinant CYP2C19, luciferin-H EGE luminescence; series mostly up to 57.1 µM. The essentials:
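NADPH-dependent conversion of Luciferin-H EGE (10uM, at KM) by 5nM enzyme in 50mM KPO4, 60 min at 37C following 10 min compound preincubation. Stopped with luciferin detection buffer; luminescence read after 20 min.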

A short description of test [16]: Confirmation and Secondary Assay for Modulators of Hemoglobin Beta Chain Splicing at IVS2 654 locus (AID 910).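 Note: per-well total GFP intensity by laser scanning cytometry after 2-day treatment; % of control where 0% means no effect.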 As to conditions: HeLa EGFP-654 splicing reporter, GFP fluorescence, 48 h; series mostly up to 38.3 µM. The essentials: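 HeLa cells stably carrying EGFP interrupted by mutant beta-globin IVS2-654 intron (CMV-driven) were treated with compound for 2 days at 37C; corrected splicing was scored as total peak GFP intensity per well (488 nm excitation, 500-520 nm emission).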

Test [17] can be described thus: Confirmation and Secondary Assay for Modulators of Hemoglobin Beta Chain Splicing at IVS2 705 locus (AID 930). Note: % of control where 0% means no effect. As to conditions: HeLa EGFP-705 splicing reporter, GFP fluorescence, 48 h; series mostly up to 38.3 µM. The essentials: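 Fluorescence gain (488 nm laser, 500-520 nm PMT) reflects restored correct splicing of a mutant IVS2-705 intron inside EGFP in stably transfected HeLa cells after 2-day compound treatment.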

For test [18], the target named is Ubiquitin carboxyl-terminal hydrolase 1 (Homo sapiens) (UniProt O94782). Nature of the test: Inhibitors of USP1/UAF1: Pilot qHTS (AID 504865). Note: nearly all actives have a fitted effect of over 35% in size. Note: potency is the fitted concentration of half-maximal effect. Conditions: purified USP1/UAF1, Ub-rhodamine cleavage fluorescence; series mostly up to 54.9 µM. A digest of the protocol: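 USP1/UAF1 complex (1nM) preincubated with compound 15 min at room temperature, then Ub-Rho substrate (150nM final) added. Fluorescence read kinetically at 480/540 nm, 6 reads every 60 seconds. Buffer: 50mM HEPES pH 7.8, 0.5mM EDTA, 0.1 mg/ml BSA, 1mM TCEP, 0.01% Tween-20.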
Sequence of Ubiquitin carboxyl-terminal hydrolase 1 (Homo sapiens) (O94782 whole entry, looked up): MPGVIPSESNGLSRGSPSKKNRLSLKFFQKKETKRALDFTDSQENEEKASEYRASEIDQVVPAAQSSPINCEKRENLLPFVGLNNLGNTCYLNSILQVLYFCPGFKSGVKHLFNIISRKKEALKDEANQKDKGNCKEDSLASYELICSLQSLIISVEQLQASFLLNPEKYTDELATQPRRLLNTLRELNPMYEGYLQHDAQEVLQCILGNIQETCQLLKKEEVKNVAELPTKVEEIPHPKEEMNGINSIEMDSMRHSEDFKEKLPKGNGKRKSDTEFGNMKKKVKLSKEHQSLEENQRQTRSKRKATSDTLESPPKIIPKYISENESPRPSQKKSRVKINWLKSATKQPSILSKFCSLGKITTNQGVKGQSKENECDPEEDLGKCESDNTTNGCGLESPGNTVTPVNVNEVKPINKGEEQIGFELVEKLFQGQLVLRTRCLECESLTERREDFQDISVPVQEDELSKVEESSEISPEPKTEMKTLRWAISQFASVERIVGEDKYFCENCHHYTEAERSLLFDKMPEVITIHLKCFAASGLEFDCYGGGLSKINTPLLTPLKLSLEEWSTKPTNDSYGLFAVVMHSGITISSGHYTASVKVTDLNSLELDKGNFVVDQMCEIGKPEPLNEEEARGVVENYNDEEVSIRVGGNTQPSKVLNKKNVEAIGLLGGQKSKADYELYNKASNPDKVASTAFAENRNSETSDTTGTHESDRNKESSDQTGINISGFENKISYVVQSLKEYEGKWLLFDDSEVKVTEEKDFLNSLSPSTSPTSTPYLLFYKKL

Test [19] in a line: qHTS Assay for Identification of Small Molecule Agonists for Hypoxia Response Element Signaling Pathway (AID 914; active = well fitted activation curve with a large enough effect in the signal ratio, with a control signal flat, not every such curve was filed as active; the % refers to the signal ratio; note: potency is the fitted concentration of half-maximal effect). Conditions: ME-180 (cervical carcinoma) HRE-bla reporter, beta-lactamase ratio, CoCl2, 17 h; activation: stronger effect = higher value. A digest of the protocol:
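A beta-lactamase reporter under hypoxia response element control in ME-180 cells served as the system. Compound titrations plus EC50 CoCl2 ran 17 h at 37 degrees Celsius; AC50 values were fitted from %Activity.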

The mark [20] stands for this setting: measured here: cell count channel max response.
Where [21] appears, read: measured here: lipid channel max response.

Sequence of Cytochrome P450 1A2 (Homo sapiens) (P05177 whole entry, looked up): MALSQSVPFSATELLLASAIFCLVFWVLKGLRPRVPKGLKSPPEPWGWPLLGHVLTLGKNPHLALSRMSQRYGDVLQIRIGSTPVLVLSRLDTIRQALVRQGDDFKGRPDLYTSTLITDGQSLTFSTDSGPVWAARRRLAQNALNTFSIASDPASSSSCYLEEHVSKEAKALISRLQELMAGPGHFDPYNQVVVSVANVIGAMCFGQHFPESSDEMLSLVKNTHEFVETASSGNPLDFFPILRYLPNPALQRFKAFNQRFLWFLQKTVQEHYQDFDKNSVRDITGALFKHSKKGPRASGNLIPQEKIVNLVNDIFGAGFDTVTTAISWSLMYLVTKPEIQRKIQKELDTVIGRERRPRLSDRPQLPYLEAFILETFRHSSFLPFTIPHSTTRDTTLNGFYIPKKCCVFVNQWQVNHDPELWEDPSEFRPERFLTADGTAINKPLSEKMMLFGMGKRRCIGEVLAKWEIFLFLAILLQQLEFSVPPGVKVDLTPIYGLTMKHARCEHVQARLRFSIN
Sequence of 3',5'-cyclic-AMP phosphodiesterase 4B (Homo sapiens) (Q07343 whole entry, looked up): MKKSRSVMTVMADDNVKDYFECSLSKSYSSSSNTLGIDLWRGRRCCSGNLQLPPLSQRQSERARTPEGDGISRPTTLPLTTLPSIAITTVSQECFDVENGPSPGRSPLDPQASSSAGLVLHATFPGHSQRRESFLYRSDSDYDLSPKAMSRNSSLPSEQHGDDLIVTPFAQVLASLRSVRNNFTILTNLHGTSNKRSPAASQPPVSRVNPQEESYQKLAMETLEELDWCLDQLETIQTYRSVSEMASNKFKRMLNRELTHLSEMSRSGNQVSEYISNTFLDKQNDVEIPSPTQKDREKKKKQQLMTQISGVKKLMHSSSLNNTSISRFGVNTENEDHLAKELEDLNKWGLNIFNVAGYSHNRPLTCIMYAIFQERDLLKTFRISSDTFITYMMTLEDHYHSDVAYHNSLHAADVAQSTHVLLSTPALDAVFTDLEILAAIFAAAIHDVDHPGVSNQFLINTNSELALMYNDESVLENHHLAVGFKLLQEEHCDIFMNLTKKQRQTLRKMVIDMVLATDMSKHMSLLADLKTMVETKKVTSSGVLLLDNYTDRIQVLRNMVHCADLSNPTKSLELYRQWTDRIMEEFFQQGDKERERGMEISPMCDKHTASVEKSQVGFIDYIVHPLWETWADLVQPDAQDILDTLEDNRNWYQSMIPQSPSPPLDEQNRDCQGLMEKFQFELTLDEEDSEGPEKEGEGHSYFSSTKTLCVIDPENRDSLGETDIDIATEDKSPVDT
Sequence of Lysosomal acid glucosylceramidase (Homo sapiens) (P04062 whole entry, looked up): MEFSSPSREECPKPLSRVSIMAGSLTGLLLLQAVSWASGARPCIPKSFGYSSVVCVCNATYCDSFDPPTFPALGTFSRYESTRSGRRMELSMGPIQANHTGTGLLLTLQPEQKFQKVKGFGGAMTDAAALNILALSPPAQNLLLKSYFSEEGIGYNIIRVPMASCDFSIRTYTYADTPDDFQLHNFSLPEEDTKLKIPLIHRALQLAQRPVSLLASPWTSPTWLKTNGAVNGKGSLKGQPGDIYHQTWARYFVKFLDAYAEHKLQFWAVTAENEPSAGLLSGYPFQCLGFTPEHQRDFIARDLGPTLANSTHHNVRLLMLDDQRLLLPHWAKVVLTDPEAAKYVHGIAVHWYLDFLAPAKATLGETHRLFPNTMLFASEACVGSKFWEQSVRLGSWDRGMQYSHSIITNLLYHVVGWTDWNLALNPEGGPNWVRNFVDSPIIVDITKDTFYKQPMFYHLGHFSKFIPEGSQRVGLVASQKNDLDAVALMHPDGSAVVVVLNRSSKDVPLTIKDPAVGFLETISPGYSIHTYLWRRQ
Sequence of Cytochrome P450 2C19 (Homo sapiens) (P33261 whole entry, looked up): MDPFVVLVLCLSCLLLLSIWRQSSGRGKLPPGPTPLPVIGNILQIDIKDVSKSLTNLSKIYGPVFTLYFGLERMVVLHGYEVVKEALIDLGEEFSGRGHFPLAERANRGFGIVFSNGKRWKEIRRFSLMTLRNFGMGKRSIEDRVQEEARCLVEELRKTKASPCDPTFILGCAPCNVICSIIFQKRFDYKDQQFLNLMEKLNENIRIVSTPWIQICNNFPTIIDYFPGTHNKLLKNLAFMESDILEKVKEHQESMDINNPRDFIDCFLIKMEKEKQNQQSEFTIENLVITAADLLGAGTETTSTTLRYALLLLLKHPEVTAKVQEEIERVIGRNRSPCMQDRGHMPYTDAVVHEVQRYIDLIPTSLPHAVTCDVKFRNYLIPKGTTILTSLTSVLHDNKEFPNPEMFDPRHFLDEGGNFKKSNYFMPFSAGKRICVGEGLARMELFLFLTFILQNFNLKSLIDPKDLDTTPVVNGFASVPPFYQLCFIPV

Turning to `COCC(=O)N1CCC2(CC1)CN(Cc1ccc(C#N)cc1)C2`, the Potency in test [1] is > 11.4 µM (inactive); in test [5] it was > 46 µM (inactive). The activity change, negative = inhibition in test [2] is 3.59% (inactive); in test [4] it was -16.7% (inactive); in test [8], -4.37% (inactive). In addition, the Potency entry in [3], in [7] and in [9] was “inactive” throughout. Further, in test [6], the call was inactive. Moreover, the max response in test [8] (setting [20]) was 8.42%; in test [8] (setting [21]), 5.18%.

Turning to `COc1ccc2[nH]cc(CCNc3ncncc3-c3ccc(N(C)C)cc3)c2c1`, the Potency in [1] was > 11.4 µM (inactive); in test [3], 0.251 µM (active); in test [11] it was > 46 µM (inactive); in [5], > 46 µM (inactive); in test [12], 0.501 µM (active); in test [13], 0.501 µM (active). Also, the Potency in [15] was 1.58 µM (active). Also, the figures for the activity change, negative = inhibition in test [4] and in test [8] were 4.01% (inactive) and 5.88% (inactive), respectively. Moreover, the activity, negative = inhibition in [10] was -7.73% (inactive). Further, the Potency result in test [14], in [18] and in test [9] was “inactive” each time. The compound was classed as inactive in [16] and in [17]. Besides, the max response worked out at 5.01% in [8] (setting [20]) and 11% in test [8] (setting [21]).

For the compound `COCCNc1ccnc(-c2cccc(NS(C)(=O)=O)c2)n1`, the Potency is > 11.4 µM (inactive) in test [1], 2 µM (active) in [3], > 46 µM (inactive) in test [11] and > 46 µM (inactive) in test [5]. For the same compound, the activity change, negative = inhibition in test [4] was 12.6% (inactive); in test [8], 9.23% (inactive). Besides, the activity, negative = inhibition in [10] was -1.1% (inactive). Moreover, the result in test [6], in test [16] and in [17] was inactive. Moreover, the Potency entry in test [7], in [14], in [18] and in test [9] was “inactive” throughout. In addition, the results for the max response in test [8] (setting [20]) and in [8] (setting [21]) were 14.8% and 25.9%, respectively.

As for `c1ncc(-c2ccoc2)c(NC2CC2)n1`, the activity change, negative = inhibition is 16.6% (inactive) in [2], 5.32% (inactive) in [4] and 3.62% (inactive) in test [8]. The Potency in test [3] is 15.8 µM (active); in [11] it was > 46 µM (inactive); in [5] it was > 46 µM (inactive); in test [13], 7.94 µM (active); in test [18], 28.2 µM (active). In addition, in test [10], the activity, negative = inhibition was 4.55% (inactive). Also, the call in [6] was inactive. Further, the Potency entry in test [7], in test [14] and in test [9] was “inactive” each time. The max response in [8] (setting [20]) amounted to 21.6%; in test [8] (setting [21]), 22.6%.

As for `CN(C)Cc1ccccc1-c1nccc(N(C)C)n1`, the Potency in test [1] was > 11.4 µM (inactive); in test [3] it was 12.6 µM (active); in test [11], > 46 µM (inactive); in test [5], > 46 µM (inactive). In addition, the values for the activity change, negative = inhibition in test [4] and in test [8] were -0.313% (inactive) and 2.35% (inactive), respectively. In addition, the activity, negative = inhibition in test [10] is 10.1% (inactive). The result in test [6], in [16] and in [17] was inactive. Moreover, the Potency entry in test [7], in test [14], in [18] and in test [9] was “inactive” in each case. The max response in test [8] (setting [20]) is 4.56%; in test [8] (setting [21]), 7.89%.

Take `Cn1cc(-c2nc3cnc(Oc4cccc(Cl)c4)nc3n(CCC#N)c2=O)c2ccccc21`: the Potency in test [1] is > 11.4 µM (inactive); in test [3], 2.51 µM (active); in [11], > 9.22 µM (inactive); in test [5] it was > 46 µM (inactive); in test [19], 1.58 µM (active). In addition, the activity change, negative = inhibition in test [2] is 0.05% (inactive); in test [4], 21.5% (inactive); in test [8], -7.95% (inactive). In addition, the Potency entry in [7], in test [12], in [14] and in [9] was “inactive” in each case. The max response in test [8] (setting [20]) worked out at 6.76%; in test [8] (setting [21]) it was 0.937%.
